Experimental data as given in PubChem BioAssay.
A number with no mark means an inactive call. Calls of active or inactive are those of the source. Cut-off read from the data, not from the text of the source, unless noted: active = inhibition above about 25%; inactive = the rest.

Legend:
[1] = biological target: Nuclear receptor coactivator 1 (Homo sapiens) (UniProt Q15788); test: NCOA1 GAL4-fusion reporter inhibition – cell-based, luminescence, quadruplicate, confirmation (AID 588820;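 active = mean inhibition above 46.68%, the untreated control wells mean plus 3 SD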;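 note: 0% = DMSO wells and 100% = gossypol 36 µM treated wells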); settings: HEK293 GAL4-SRC1 luciferase reporter, at 3.6 µM, active compounds read high
Nuclear receptor coactivator 1 (Homo sapiens), sequence (Q15788 whole entry, looked up, the tested form may be a part): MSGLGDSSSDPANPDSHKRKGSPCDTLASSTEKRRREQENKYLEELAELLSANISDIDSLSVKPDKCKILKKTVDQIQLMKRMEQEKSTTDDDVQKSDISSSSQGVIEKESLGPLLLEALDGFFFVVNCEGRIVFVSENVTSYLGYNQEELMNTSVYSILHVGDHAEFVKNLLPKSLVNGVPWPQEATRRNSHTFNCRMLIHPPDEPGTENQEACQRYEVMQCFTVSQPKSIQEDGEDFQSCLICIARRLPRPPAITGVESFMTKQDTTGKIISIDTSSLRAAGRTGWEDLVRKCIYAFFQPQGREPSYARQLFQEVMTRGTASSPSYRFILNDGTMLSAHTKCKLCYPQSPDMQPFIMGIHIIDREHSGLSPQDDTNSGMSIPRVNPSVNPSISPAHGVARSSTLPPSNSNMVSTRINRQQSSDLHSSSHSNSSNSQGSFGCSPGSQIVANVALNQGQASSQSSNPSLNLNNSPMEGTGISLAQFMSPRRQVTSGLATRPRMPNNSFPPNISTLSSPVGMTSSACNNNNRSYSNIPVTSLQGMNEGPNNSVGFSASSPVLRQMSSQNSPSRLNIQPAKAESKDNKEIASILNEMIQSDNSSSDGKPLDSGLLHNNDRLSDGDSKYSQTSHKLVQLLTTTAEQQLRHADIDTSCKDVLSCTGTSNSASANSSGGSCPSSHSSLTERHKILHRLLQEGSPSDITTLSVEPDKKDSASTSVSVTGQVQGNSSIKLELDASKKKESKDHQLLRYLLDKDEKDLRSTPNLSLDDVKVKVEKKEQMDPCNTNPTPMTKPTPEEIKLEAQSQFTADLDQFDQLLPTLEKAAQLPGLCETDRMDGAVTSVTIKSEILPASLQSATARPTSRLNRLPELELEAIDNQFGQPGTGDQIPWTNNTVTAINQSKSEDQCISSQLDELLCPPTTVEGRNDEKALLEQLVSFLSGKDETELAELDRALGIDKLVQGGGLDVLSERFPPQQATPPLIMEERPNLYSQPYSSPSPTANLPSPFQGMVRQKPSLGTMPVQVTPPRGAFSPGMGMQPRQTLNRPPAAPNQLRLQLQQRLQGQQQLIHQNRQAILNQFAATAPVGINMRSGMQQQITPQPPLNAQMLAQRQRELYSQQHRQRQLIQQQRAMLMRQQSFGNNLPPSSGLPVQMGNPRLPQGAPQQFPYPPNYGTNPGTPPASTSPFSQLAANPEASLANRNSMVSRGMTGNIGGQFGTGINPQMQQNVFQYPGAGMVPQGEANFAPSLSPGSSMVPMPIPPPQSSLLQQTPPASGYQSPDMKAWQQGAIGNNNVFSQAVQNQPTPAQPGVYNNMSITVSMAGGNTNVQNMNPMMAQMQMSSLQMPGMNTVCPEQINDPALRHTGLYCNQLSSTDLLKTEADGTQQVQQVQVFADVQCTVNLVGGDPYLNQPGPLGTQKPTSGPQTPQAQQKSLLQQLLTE

[2] = repression of VP16-driven luciferase reporter – cell-based, luminescence, high throughput, counter-screen for SRC1 inhibitor project (AID 588824); settings: cell-based VP16 transactivation luciferase luminescence; at 3.6 µM; active compounds read high

CCC(C)C(=O)Nc1nc(C)c(-c2csc(Nc3cc(Cl)ccc3OC)n2)s1 (stereo unspecified)
inhibition [1]: -14.5%
inhibition [2]: -1.24%

COc1ccc(-c2nc(-c3ccc(NC(=O)c4ccncc4)cc3)no2)cc1OC
inhibition [1]: -3.19%
inhibition [2]: 41.4% (active)

O=C(c1nnsc1S(=O)c1ccc(Cl)cc1)N1CCOCC1 (stereo unspecified)
inhibition [1]: -24.9%
inhibition [2]: -6.26%

COc1ccc(Cc2nnc(NC(=O)c3cc(OC)c(OC)c(OC)c3)s2)cc1OC
inhibition [1]: -22.8%
inhibition [2]: -17.4%

CC(=O)OCC1OC(n2cc(F)c(=O)[nH]c2=O)C(OC(C)=O)C1OC(C)=O (stereo unspecified)
inhibition [1]: 5.02%
inhibition [2]: 22.9%

Cc1cccc(-n2ncc3c2CCCC3NC(=O)CCN2CCCCO2)c1C (stereo unspecified)
inhibition [1]: -0.83%
inhibition [2]: -2.39%

CCOc1ccc(CCNC(=O)CSCc2ccc(C)cc2)cc1OCC
inhibition [1]: -18.5%
inhibition [2]: -1.5%

Cc1cc(OC(C)C(=O)Nc2ccncc2)ccc1Cl (stereo unspecified)
inhibition [1]: -0.51%
inhibition [2]: 7.56%

COc1ccc(C(=O)N2CCN(c3ccc(NC(=O)c4cccs4)cc3)CC2)cc1
inhibition [1]: 2.7%
inhibition [2]: -1.25%

CC1(C)CC(=O)c2sc(N)nc2C1
inhibition [1]: -9.15%
inhibition [2]: 0.81%

CCOC(=O)C(Cc1c(F)cccc1Cl)c1ccno1 (stereo unspecified)
inhibition [1]: -2.31%
inhibition [2]: -14.2%

CCC(NC(=O)NC1CCCCC1)c1ccccc1 (stereo unspecified)
inhibition [1]: -16%
inhibition [2]: -3.88%

O=C(NNC(=O)c1ccccc1O)c1ccc(Cl)c(S(=O)(=O)N2CCc3ccccc32)c1
inhibition [1]: 8.03%
inhibition [2]: 14.9%
